Measured values: PubChem BioAssay
The source made the active and inactive calls.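 The calls were made as follows, unless noted: active = NADPH fluorescence slope more negative than the mean of all samples by about 3 SD, 99.7% confidence; inactive = the rest.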

Assays:
[1] = inhibitors of TNFa-induced NFkB p65 translocation, primary screen, imaging, HUVEC, MLSMR starter and 10KST1 sets (AID 438;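 active = inhibition above 20% together with a positive visual image hit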;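 also: compound added about 3h40 before a 20 min TNFalpha stimulation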;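 as to inhibition: signal is the nuclear over cytoplasmic p65 intensity ratio per well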); details: HUVEC TNFa-induced p65 nuclear translocation; cell count: measured here: nuclei count (cytotoxicity indicator), at 2.08 µM; inhibition: at 2 µM, stronger effect = higher value, 0% TNFa-plus-vehicle, 100% no-TNFa wells
[2] = inhibitors of mutant huntingtin aggregation, primary screen, imaging, exon1htt(103Q)mCFP cells, high-content imaging (AID 483;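 active = visual image review flags a hit and inhibition of aggregation exceeds 20%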;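 also: compound exposure lasted 3 days before fixation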;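 as to nuclei count: percent of the per-plate median nuclei count of sample wells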); details: exon1htt(103Q)mCFP cell line, aggregate imaging, at 2 µM; inhibition of aggregation: stronger effect = higher value; nuclei count: measured here: cell count, toxicity
[3] = inhibitors of E-selectin induction by TNFa, primary screen, imaging, HUVEC, immunofluorescence, MLSMR starter and 10KST1 sets (AID 487;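 active = visually confirmed hit in the image check and inhibition above 20%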;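 as to inhibition: signal is fraction of cell area covered by stained E-selectin grains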;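 as to nuclei count: 100% = median nuclei count of all wells on the same plate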); details: HUVEC TNFalpha-induced E-selectin immunofluorescence imaging, at 2 µM; inhibition: stronger effect = higher value; nuclei count: measured here: cell number, toxicity
[4] = target: Voltage-gated potassium channel subunit beta-2 (Rattus norvegicus) (UniProt P62483); test: KvBeta enzyme negative modulators, primary screen, biochemical, NADPH fluorescence (AID 622;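 active = fluorescence slope higher than the sample average by over 3 SD, cut at about -0.22 in these data, passing the limit was not always enough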;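 also: slope of raw intensity against log time taken from 70 to 1610 s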); details: recombinant KvBeta, 4-cyanobenzaldehyde reduction, at 10 µM, stronger effect = higher value
[5] = target: Voltage-gated potassium channel subunit beta-2 (Rattus norvegicus) (UniProt P62483); test: KvBeta positive modulators, primary screen, biochemical, NADPH fluorescence (AID 623); details: Recombinant KvBeta, NADPH fluorescence decrease slope, 10 min; at 10 µM; stronger effect = lower value;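 also: fluorescence intensity change per second fitted from 20 to 320 s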
[6] = target: Alpha-2C adrenergic receptor (Homo sapiens) (UniProt P18825); test: modulators of alpha2C/GIRK thallium flux, primary screen, cell-based, HEK293 alpha2C/GIRK1/2 (AID 624;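 active = fluorescence slope after compound addition differing from the mean of all screened samples at 99.7% confidence, in either direction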;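 also: slope of fluorescence ratio to pre-addition baseline per second over 15 to 24 s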); details: thallium flux BTC fluorescence, at 10 µM, actives lie on both sides
[7] = inhibitors of Sendai virus-induced IRF3 signaling, primary screen, TLR/RLR signaling modifier project, cell-based, Sendai virus stimulus, luciferase, 10K MLSCN set (AID 602276;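 active = inhibition at or above 50% at 10 µM; inactive = inhibition below 50%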;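 also: firefly luciferase from ISG56 promoter only with Renilla not read in this screen; 0% = Sendai virus plus DMSO and 100% = medium plus DMSO without virus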); details: HEK293 RL24 IRF3 luciferase reporter, at 10 µM, stronger effect = higher value
[8] = inhibitors of poly I:C-induced TLR3 signaling, primary screen, cell-based, poly I:C stimulus, luciferase, 10K MLSCN set (AID 602277;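 active = inhibition of the reporter signal at or above 50%; inactive = inhibition below 50%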); details: HEK293-TLR3 RL24 IRF3 luciferase reporter, at 10 µM, stronger effect = higher value

Sequence of Voltage-gated potassium channel subunit beta-2 (Rattus norvegicus) (P62483 whole entry, looked up): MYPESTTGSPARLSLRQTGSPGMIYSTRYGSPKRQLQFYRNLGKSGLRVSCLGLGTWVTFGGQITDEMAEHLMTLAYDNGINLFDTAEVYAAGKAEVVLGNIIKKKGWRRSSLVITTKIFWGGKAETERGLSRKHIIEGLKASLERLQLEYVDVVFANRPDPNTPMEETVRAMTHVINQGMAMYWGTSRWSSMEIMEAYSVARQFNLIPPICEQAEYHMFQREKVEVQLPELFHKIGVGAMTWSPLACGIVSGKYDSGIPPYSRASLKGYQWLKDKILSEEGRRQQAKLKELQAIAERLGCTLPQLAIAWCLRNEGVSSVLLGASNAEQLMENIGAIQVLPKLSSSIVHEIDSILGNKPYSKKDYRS
Sequence of Alpha-2C adrenergic receptor (Homo sapiens) (P18825 whole entry, looked up): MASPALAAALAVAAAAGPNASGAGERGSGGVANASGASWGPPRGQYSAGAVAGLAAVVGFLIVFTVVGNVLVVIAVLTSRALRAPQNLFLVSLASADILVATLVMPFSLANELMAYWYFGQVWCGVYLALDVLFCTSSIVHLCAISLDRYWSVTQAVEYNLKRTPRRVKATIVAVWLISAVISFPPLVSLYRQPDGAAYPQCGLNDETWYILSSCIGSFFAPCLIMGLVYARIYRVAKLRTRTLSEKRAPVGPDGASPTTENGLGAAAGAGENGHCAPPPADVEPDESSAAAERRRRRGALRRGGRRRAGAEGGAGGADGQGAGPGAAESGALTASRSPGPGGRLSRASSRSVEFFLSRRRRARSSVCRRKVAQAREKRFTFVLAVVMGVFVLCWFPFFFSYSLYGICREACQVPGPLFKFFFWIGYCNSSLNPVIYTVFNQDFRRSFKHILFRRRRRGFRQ

SMILES	cell count [1]	inhibition [1]	inhibition of aggregation [2]	nuclei count [2] [%]	inhibition [3]	nuclei count [3] [%]	fluorescence slope [4]	NADPH fluorescence slope [5]	slope [6]	inhibition [7]	inhibition [8]
CCn1c2ccccc2c2cc(N)ccc21	705	-34.5% (inactive)	17.8% (inactive)	91.5	-37.7% (inactive)	107	-0.458 (inactive)	5.8e-06 (inactive)	0.00355 (inactive)	8.66% (inactive)	15.3% (inactive)
CCN(CC)S(=O)(=O)c1ccc(F)cc1	630	2.4% (inactive)	-0.6% (inactive)	100	-75.6% (inactive)	114	-0.506 (inactive)	-0.000197 (inactive)	0.00613 (inactive)	13.9% (inactive)	19.3% (inactive)
Cc1[nH]c2ccccc2c1Cc1nnc(SCC(=O)NCc2ccco2)o1	428	-7.7% (inactive)	12.9% (inactive)	83.4	-24.9% (inactive)	87	-0.436 (inactive)	1.9e-05 (inactive)	0.0061 (inactive)	-11.7% (inactive)	-28.3% (inactive)
Cc1nn(C)c(C)c1NC(=O)CCSc1nc(-c2ccco2)cc(C(F)(F)F)n1	491	-2.2% (inactive)	10.3% (inactive)	108	23.6% (inactive)	100	-0.432 (inactive)	-6.1e-05 (inactive)	0.00599 (inactive)	4.67% (inactive)	-10.1% (inactive)
CCN(CC)S(=O)(=O)c1ccc2[nH]cc(C(=O)NCCC3=CCCCC3)c(=O)c2c1	344	8.4% (inactive)	-4.1% (inactive)	71.6	96.3% (active)	91	-0.498 (inactive)	-4.6e-05 (inactive)	0.00467 (inactive)	12% (inactive)	6.76% (inactive)
COc1ccc(NC(=O)CN(c2ccc(C(C)C)cc2)S(=O)(=O)c2c(C)noc2C)cc1OC	787	3.4% (inactive)	-119% (inactive)	123	-24.6% (inactive)	108	-0.617 (inactive)	2e-05 (inactive)	0.00605 (inactive)	18.3% (inactive)	41.9% (inactive)
COCCn1nnnc1CN(Cc1cccnc1)Cc1cc2cc(OC)ccc2[nH]c1=O	670	-10.6% (inactive)	-13.1% (inactive)	122	-11.6% (inactive)	107	-0.605 (inactive)	-3.4e-05 (inactive)	0.00315 (inactive)	14.3% (inactive)	25.2% (inactive)
CC(C)(C)SCCNC(=O)COc1ccc(Cl)cc1	237	3.4% (inactive)	19.9% (inactive)	83.8	-272% (inactive)	147	-0.419 (inactive)	1.6e-05 (inactive)	0.00681 (inactive)	-15.2% (inactive)	-2.28% (inactive)
C/C=C/CSc1nc2c(c(=O)[nH]c(=O)n2C)n1Cc1ccc(C)cc1	693	-6.9% (inactive)	-5% (inactive)	116	-43.7% (inactive)	112	-0.542 (inactive)	-3.9e-05 (inactive)	0.0074 (inactive)	-3.97% (inactive)	18.2% (inactive)
O=C(NCC1COc2ccccc2O1)C1CCCN(S(=O)(=O)c2cnc[nH]2)C1 (stereo not drawn)	617	7.3% (inactive)	-15.6% (inactive)	100	-63.3% (inactive)	124	-0.501 (inactive)	-2e-05 (inactive)	0.00703 (inactive)	4.57% (inactive)	24.5% (inactive)
CCCC(=O)Nc1nnc(Sc2ccc(N(C)C)cc2)s1	671	4.8% (inactive)	-9.6% (inactive)	96.4	-15.5% (inactive)	97.6	-0.466 (inactive)	-2.9e-05 (inactive)	0.00582 (inactive)	-1.24% (inactive)	-10.3% (inactive)
CCCN(Cc1cc2cc(C)ccc2[nH]c1=O)C(=O)c1cccc(OC)c1	594	8.2% (inactive)	-3.9% (inactive)	101	-74% (inactive)	107	-0.506 (inactive)	-5.1e-05 (inactive)	0.00579 (inactive)	10.4% (inactive)	10.9% (inactive)
COc1ccc(S(=O)(=O)CCC(=O)O)cc1	756	-2.2% (inactive)	25.4% (inactive)	126	-47.5% (inactive)	107	-0.603 (inactive)	1.2e-05 (inactive)	0.00748 (inactive)	17% (inactive)	21.8% (inactive)
COc1ccc(-c2nnc(SCC(=O)c3cc(C)n(Cc4cccs4)c3C)o2)cc1	497	-13.7% (inactive)	-13.1% (inactive)	97.7	-129% (inactive)	161	-0.559 (inactive)	5.5e-05 (inactive)	0.00615 (inactive)	-5.7% (inactive)	-11.8% (inactive)
CC(C)COC(=O)C1C2C=CC3(CN(C(C)c4ccc(Br)cc4)C(=O)C13)O2 (stereo not drawn)	477	-10.8% (inactive)	28.1% (inactive)	78.4	-32.2% (inactive)	86.6	-0.532 (inactive)	-3.6e-05 (inactive)	0.00795 (inactive)	11.4% (inactive)	28.5% (inactive)
COc1ccc(C(c2nnnn2C2CCCC2)N2CCC(C)CC2)c(OC)c1 (stereo not drawn)	584	-7.1% (inactive)	-6.5% (inactive)	102	-5.7% (inactive)	109	-0.571 (inactive)	1.2e-05 (inactive)	0.005 (inactive)	2.52% (inactive)	3.27% (inactive)
Cc1cccc(N=C2NC(=O)CS2)c1C	333	-0.6% (inactive)	-5.7% (inactive)	109	3.7% (inactive)	93.9	-0.499 (inactive)	-3.3e-05 (inactive)	0.00501 (inactive)	20.6% (inactive)	22.9% (inactive)
C=CCN(C(=O)CNS(=O)(=O)c1ccccc1)C(C(=O)NCCOC)c1ccncc1 (stereo not drawn)	543	-18.3% (inactive)	18.4% (inactive)	93.8	7.6% (inactive)	80.2	-0.478 (inactive)	3.8e-06 (inactive)	0.00567 (inactive)	11% (inactive)	5.34% (inactive)
CCN(CC)CCOC(=O)c1c(C)oc2ccc(O)cc12	418	11.9% (inactive)	-8.4% (inactive)	74.1	30.6% (inactive)	106	-0.5 (inactive)	-8e-05 (inactive)	0.00511 (inactive)	8.25% (inactive)	6.72% (inactive)
Cc1cc(C)nc(N(C#N)CC(=O)N2CCC(C(N)=O)CC2)n1	553	-16.4% (inactive)	12.3% (inactive)	98.2	21.6% (inactive)	98.4	-0.489 (inactive)	1.8e-05 (inactive)	0.00455 (inactive)	14.2% (inactive)	13.3% (inactive)
CC1CCN(Cc2ccc(NC(=O)C3CCN(c4nnc(-n5cccc5)s4)CC3)cc2)CC1	720	-3% (inactive)	13.7% (inactive)	50.5	44.3% (inactive)	97.9	-0.409 (inactive)	-5.4e-05 (inactive)	0.0059 (inactive)	10.3% (inactive)	44% (inactive)
CCCN(C(=O)CSc1nnc(-c2ccoc2C)n1N)C1CCS(=O)(=O)C1 (stereo not drawn)	468	11.7% (inactive)	-26.6% (inactive)	116	30.6% (inactive)	108	-0.413 (inactive)	-8.5e-05 (inactive)	0.00528 (inactive)	15.7% (inactive)	22.7% (inactive)
Cc1ccc(C(c2sc3nc(C)nn3c2O)N2CC(C)OC(C)C2)cc1 (stereo not drawn)	213	-3.9% (inactive)	-30.3% (inactive)	110	-23.9% (inactive)	108	-0.44 (inactive)	-5.9e-05 (inactive)	0.00489 (inactive)	16.3% (inactive)	29.9% (inactive)
N#CC1=C(N)S[C@H](C(=O)C23CC4CC(CC(C4)C2)C3)[C@H]1c1ccncc1	297	2.4% (inactive)	-16.4% (inactive)	105	-10.8% (inactive)	111	-0.482 (inactive)	-1.6e-05 (inactive)	0.0041 (inactive)	11.9% (inactive)	23.4% (inactive)
Cc1cnc(C(=O)OCC(=O)Nc2ccc(Oc3ccccc3)cc2)cn1	566	-16.3% (inactive)	-29.2% (inactive)	107	-1.5% (inactive)	122	-0.367 (inactive)	-8.3e-06 (inactive)	0.00457 (inactive)	-29.5% (inactive)	-39.7% (inactive)
O=C(NCCC1=CCCCC1)c1cc2c(s1)CS(=O)(=O)C2	610	6% (inactive)	-19.3% (inactive)	102	31% (inactive)	94.9	-0.433 (inactive)	-0.000138 (inactive)	0.00559 (inactive)	-7.34% (inactive)	-9.88% (inactive)
COc1ccc(N=c2scc(-c3ccc(S(=O)(=O)N4CCOCC4)cc3)n2CCCO)cc1	974	-6.1% (inactive)	23% (inactive)	99.9	-218% (inactive)	136	-0.319 (inactive)	-2.9e-05 (inactive)	0.00558 (inactive)	41.4% (inactive)	-19.4% (inactive)
Cc1nc(NCc2ccc3c(c2)OCO3)c2oc3ccccc3c2n1	292	12.8% (inactive)	-3.5% (inactive)	105	44.7% (inactive)	101	-0.516 (inactive)	2.5e-05 (inactive)	0.00488 (inactive)	4.64% (inactive)	-12% (inactive)
